Experimental data as given in the supplement of paper PMC12494721.
Structures can show the parent of a compound that is named as a salt.

Columns and labels:
Settings in all cases: 20 µM; incubation time: 27 h, anaerobic, 37 °C;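 for the amine columns active = adjusted P below 0.05 in both replicates with a change the same way and a mean fold change under 0.8 or over 1.25; inactive = the rest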
[1] = test system: Clostridium sporogenes DSM 1664; test: growth (OD595) fold change vs plate DMSO controls (fold change (ratio)); higher = more growth
Procedure, shortened: (§1)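 Growth is expressed as the fold change relative to the median of the DMSO control wells on each plate. Cultures in mGAM were grown anaerobically in 96-well plates for 27 h at 37 °C, shaken, and read at 595 nm. Readings were blank-subtracted, corrected for compound background with 20 µM compound solutions in water, and converted to OD with a calibration factor of 5. Fold changes above 1.5 were set to NA, and each value is the mean of 2 biological replicates.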

Escherichia coli IAI1 [2] = test: as above
Procedure, shortened: as §1

[3] = test system: Klebsiella aerogenes DSM 30053; test: as above
Procedure, shortened: as §1

[4] = test system: Ruminococcus gnavus DSM 108212; test: as above
Procedure, shortened: as §1

[5] = test system: Klebsiella aerogenes DSM 30053; test: fold change of Histamine concentration vs plate DMSO controls (fold change (ratio)); higher = more amine produced, active = hit call of the paper (significant change in both replicates, either direction)
Procedure, shortened: (§2)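 In 80 µL wells, cultures of four gut bacterial strains in mGAM started at OD 0.1 before a 1:1 dilution and grew anaerobically at 37 °C for 27 h. Compounds were added to 20 µM final, except sweeteners at 50 µM final. After extraction of whole cultures with cold acetonitrile/methanol plus 0.1% formic acid and centrifugation, amines were measured by LC–triple-quadrupole MS in dynamic MRM mode against external calibration curves, with within-batch drift correction. Values give fold change over DMSO controls on the same plate, averaged across 2 biological replicates.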

[6] = test system: Clostridium sporogenes DSM 1664; test: fold change of Tryptamine concentration vs plate DMSO controls (fold change (ratio)); higher = more amine produced, active = hit call of the paper (significant change in both replicates, either direction)
Procedure, shortened: as §2

[7] = test system: Ruminococcus gnavus DSM 108212; test: as above
Procedure, shortened: as §2

Escherichia coli IAI1 [8] = test: fold change of Putrescine concentration vs plate DMSO controls (fold change (ratio)); higher = more amine produced, active = hit call of the paper (significant change in both replicates, either direction)
Procedure, shortened: as §2

[9] = test system: Klebsiella aerogenes DSM 30053; test: as above
Procedure, shortened: as §2

Escherichia coli IAI1 [10] = test: fold change of Cadaverine concentration vs plate DMSO controls (fold change (ratio)); higher = more amine produced, active = hit call of the paper (significant change in both replicates, either direction)
Procedure, shortened: as §2

[11] = test system: Klebsiella aerogenes DSM 30053; test: as above
Procedure, shortened: as §2

[12] = test system: Ruminococcus gnavus DSM 108212; test: fold change of 2-Phenylethylamine concentration vs plate DMSO controls (fold change (ratio)); higher = more amine produced, active = hit call of the paper (significant change in both replicates, either direction)
Procedure, shortened: as §2

| SMILES | growth [1] | growth (Escherichia coli IAI1 [2]) | growth [3] | growth [4] | fold change of Histamine concentration [5] | fold change of Tryptamine concentration [6] | fold change of Tryptamine concentration [7] | fold change of Putrescine concentration (Escherichia coli IAI1 [8]) | fold change of Putrescine concentration [9] | fold change of Cadaverine concentration (Escherichia coli IAI1 [10]) | fold change of Cadaverine concentration [11] | fold change of 2-Phenylethylamine concentration [12] |
| --- | --- | --- | --- | --- | --- | --- | --- | --- | --- | --- | --- | --- |
| OCC(O)CCl (racemic) | 0.938 | 1.02 | 0.97 | 0.97 | 1.01 (inactive) | 1.11 (inactive) | 1.08 (inactive) | 0.975 (inactive) | 0.959 (inactive) | 0.891 (inactive) | 1 (inactive) | 1.18 (inactive) |
| CN1C[C@H](C(=O)N[C@]2(C)O[C@@]3(O)[C@@H]4CCCN4C(=O)[C@H](Cc4ccccc4)N3C2=O)C[C@@H]2c3cccc4[nH]cc(c34)C[C@H]21 [Dihydroergotamine tartrate] | 1.2 | 1.13 | 1.1 | 0.827 | 0.89 (inactive) | 0.928 (inactive) | 0.982 (inactive) | 1.06 (inactive) | 0.984 (inactive) | 0.966 (inactive) | 1.01 (inactive) | 0.921 (inactive) |
| CC(C)(C)NCC(O)c1ccccc1Cl (stereo not drawn) [Tulobuterol Hydrochloride] | 0.953 | 0.972 | 0.966 | 1.11 | 0.972 (inactive) | 1 (inactive) | 1.01 (inactive) | 1.02 (inactive) | 1.02 (inactive) | 0.993 (inactive) | 1.01 (inactive) | 1.03 (inactive) |
| O=C1C=C(N(Cc2ccc(Cl)nc2)CC(F)F)CO1 | 0.968 | 1.01 | 0.997 | 0.923 | 1.02 (inactive) | 1.15 (inactive) | 1.1 (inactive) | 0.94 (inactive) | 1 (inactive) | 0.933 (inactive) | 1.01 (inactive) | 1.15 (inactive) |
| CCC1(c2ccc(N)cc2)CCC(=O)NC1=O (stereo not drawn) [Glutethimide, para-amino] | 0.956 | 1.01 | 0.979 | 1.14 | 1.12 (inactive) | 1.02 (inactive) | 1.04 (inactive) | 0.992 (inactive) | 1.02 (inactive) | 0.974 (inactive) | 0.993 (inactive) | 1 (inactive) |
| CC(C)[N+](C)(CCC(C(N)=O)(c1ccccc1)c1ccccc1)C(C)C [Isopropamide iodide] | 1.04 | 1.09 | 0.982 | 1.39 | 1.01 (inactive) | 0.99 (inactive) | 0.909 (inactive) | 1.24 (inactive) | 1.01 (inactive) | 0.936 (inactive) | 0.997 (inactive) | 0.834 (inactive) |
| O=NN(CCO)CCO [DMNA (N-nitrosodiethanolamine)] | 0.95 | 1.15 | 1 | 1.09 | 0.975 (inactive) | 0.994 (inactive) | 1.05 (inactive) | 1.03 (inactive) | 0.957 (inactive) | 0.978 (inactive) | 1.03 (inactive) | 1.08 (inactive) |
| CC1C=CC=CCCC=CC=CC=CC=CC(OC2OC(C)C(O)C(N)C2O)CC2OC(O)(CC(O)C(O)CCC(O)CC(O)CC(O)CC(=O)OC(C)C(C)C1O)CC(O)C2C(=O)O (stereo not drawn) [Nystatine] | 0.964 | 0.993 | 1.01 | 1.16 | 0.962 (inactive) | 0.989 (inactive) | 1.01 (inactive) | 0.999 (inactive) | 1 (inactive) | 1.05 (inactive) | 1.01 (inactive) | 0.998 (inactive) |
| Cc1cc(C(C#N)c2ccc(Cl)cc2)c(Cl)cc1NC(=O)c1cc(I)cc(I)c1O (stereo not drawn) [Closantel] | 0.0125 | 1.08 | 1.03 | 0.185 | 0.981 (inactive) | 0.0178 (active) | 0.121 (active) | 1.19 (inactive) | 0.984 (inactive) | 1.32 (active) | 1.05 (inactive) | 0.13 (active) |
| C[CH2][Hg][S]c1ccccc1C(=O)[O-].[Na+] [Thimerosal] | 0.878 | 0.91 | 0.707 | – | 0.531 (inactive) | 0.986 (inactive) | 0.487 (active) | 0.936 (inactive) | 0.953 (inactive) | 0.896 (inactive) | 1 (inactive) | 0.496 (inactive) |
| NCCCNCCSP(=O)(O)O [Amifostine] | 0.94 | 1 | 1.12 | 1.38 | 0.978 (inactive) | 1.01 (inactive) | 1.03 (inactive) | 1 (inactive) | 0.999 (inactive) | 1.01 (inactive) | 0.999 (inactive) | 1.01 (inactive) |
| CN1[C@@H]2CC[C@H]1C[C@@H](OC(=O)C(CO)c1ccccc1)C2 (stereo partly drawn) [Atropine sulfate monohydrate] | – | 0.98 | – | 0.986 | 1.03 (inactive) | – | 1.01 (inactive) | 0.982 (inactive) | 1.02 (inactive) | 0.957 (inactive) | 1.02 (inactive) | 1.01 (inactive) |
| CCCCCC[C@H]1C(=O)O[C@H](C)[C@H](NC(=O)c2cccc(NC=O)c2O)C(=O)O[C@@H](C)[C@@H]1OC(=O)CC(C)C [Antimycin A] | 1.09 | 1.03 | 1.02 | 1.15 | 0.994 (inactive) | 0.974 (inactive) | 1.04 (inactive) | 0.99 (inactive) | 0.98 (inactive) | 1.03 (inactive) | 1.01 (inactive) | 0.975 (inactive) |
| O=C1C2(Cl)C3(Cl)C4(Cl)C(Cl)(Cl)C5(Cl)C3(Cl)C1(Cl)C5(Cl)C24Cl (stereo not drawn) | 0 | 1.09 | 1.04 | – | 1.07 (inactive) | 0.0206 (active) | 0.27 (active) | 1.05 (inactive) | 1.07 (inactive) | 1.14 (inactive) | 1.05 (inactive) | 0.297 (inactive) |
| CC[C@H](C)C1O[C@]2(C=C[C@@H]1C)C[C@@H]1C[C@@H](C/C=C(\C)[C@@H](O[C@H]3C[C@H](OC)[C@@H](O[C@H]4C[C@H](OC)[C@H](NC)[C@H](C)O4)[C@H](C)O3)[C@@H](C)/C=C/C=C3\CO[C@@H]4[C@H](O)C(C)=C[C@@H](C(=O)O1)[C@]34O)O2 (stereo partly drawn) | 0.931 | 1.08 | 1.05 | – | 0.888 (inactive) | 0.823 (inactive) | 0.581 (active) | 1.05 (inactive) | 0.995 (inactive) | 1.02 (inactive) | 0.995 (inactive) | 0.654 (inactive) |
| COP(=S)(OC)SCN1C(=O)c2ccccc2C1=O | 1.02 | 1.08 | 1.05 | 0.965 | 0.945 (inactive) | 1.03 (inactive) | 1.01 (inactive) | 1.01 (inactive) | 1.01 (inactive) | 0.997 (inactive) | 1.01 (inactive) | 1 (inactive) |
| CCCN1C[C@H](CSC)C[C@@H]2c3cccc4[nH]cc(c34)C[C@H]21 [Pergolide mesylate] | 0.995 | 0.953 | 0.998 | 0.982 | 0.953 (inactive) | 0.969 (inactive) | 1.02 (inactive) | 0.968 (inactive) | 0.993 (inactive) | 1.06 (inactive) | 1.01 (inactive) | 1.04 (inactive) |
| c1ccc2c(c1)OCC(C1=NCCN1)O2 (stereo not drawn) [Idazoxan hydrochloride] | 1.09 | 1.01 | 1.01 | 0.978 | 1 (inactive) | 0.976 (inactive) | 0.832 (inactive) | 1.1 (inactive) | 0.998 (inactive) | 0.996 (inactive) | 0.996 (inactive) | 0.785 (inactive) |
| CN(C)[C@@H]1C(=O)C(C(N)=O)=C(O)[C@@]2(O)C(=O)C3=C(O)c4c(O)cccc4[C@@](C)(O)[C@H]3C[C@@H]12 [Tetracycline hydrochloride] | 0.00861 | 0.0722 | 0.0623 | 0.735 | 0.0521 (active) | 0.024 (active) | 0.799 (inactive) | 0.291 (inactive) | 0.481 (inactive) | 0.148 (active) | 0.411 (inactive) | 0.86 (inactive) |
| CCC(=O)O[C@H]1CC[C@H]2[C@@H]3CCC4=CC(=O)CC[C@]4(C)[C@H]3CC[C@]12C [Testosterone propionate] | 1.02 | 1.01 | 1.03 | – | 1.02 (inactive) | 0.993 (inactive) | 1.08 (inactive) | 0.938 (inactive) | 1.02 (inactive) | 0.985 (inactive) | 1.07 (inactive) | 1.23 (inactive) |
| CN1[C@@H]2CC[C@H]1C[C@@H](OC(=O)[C@H](CO)c1ccccc1)C2 [(L) Hyoscyamine] | – | 1.03 | 1.06 | 1.08 | 0.941 (inactive) | – | 1.13 (inactive) | 0.992 (inactive) | 0.94 (inactive) | 0.923 (inactive) | 1.02 (inactive) | 1.11 (inactive) |
| CCOCn1c(-c2ccc(Cl)cc2)c(C#N)c(Br)c1C(F)(F)F | 0.89 | 1 | 1.01 | 0.948 | 1 (inactive) | 0.999 (inactive) | 1.02 (inactive) | 1.03 (inactive) | 0.999 (inactive) | 1.03 (inactive) | 0.983 (inactive) | 1.01 (inactive) |
| OC(Cc1ccccc1Cl)(Cn1nc[nH]c1=S)C1(Cl)CC1 (stereo not drawn) | 0.971 | 1.12 | 0.969 | 0.953 | 1.04 (inactive) | 1.02 (inactive) | 0.978 (inactive) | 0.937 (inactive) | 0.96 (inactive) | 0.946 (inactive) | 0.974 (inactive) | 0.951 (inactive) |
| Nc1ccncc1 [Dalfampridine] | 0.947 | 0.992 | 1.02 | 0.985 | 0.957 (inactive) | 1 (inactive) | 1 (inactive) | 0.968 (inactive) | 0.989 (inactive) | 0.957 (inactive) | 1 (inactive) | 0.991 (inactive) |
| CN/C(=N/CC1CCOC1)N[N+](=O)[O-] (stereo not drawn) | 1.07 | 1 | 1.01 | 1.03 | 1.03 (inactive) | 0.993 (inactive) | 1.01 (inactive) | 1.03 (inactive) | 1.02 (inactive) | 0.992 (inactive) | 0.999 (inactive) | 0.994 (inactive) |
| COc1ccc2c(c1)[C@]13CCCC[C@@H]1[C@H](C2)N(C)CC3 [Dextromethorphan hydrobromide monohydrate] | 1.05 | 0.975 | 1.05 | 0.761 | 0.977 (inactive) | 0.991 (inactive) | 0.998 (inactive) | 0.962 (inactive) | 0.999 (inactive) | 1.01 (inactive) | 1.02 (inactive) | 1.04 (inactive) |
